In PubChem BioAssay:
Several values for one entry are separate records, joined by “and”; a condition that tells them apart may be missing. Equal entries are not always repeated. Activity calls are given as the source filed them.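 The calls were made as follows: active = normalized viability below 100% at a tested concentration; inactive = the rest.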

Experiment: survival rescue of mitochondrial mutant cells in low glucose, primary screen, MELAS cybrids, Rieske KO mouse fibroblasts, CellTiter-Glo (AID 1508586);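 also: z relative to plate mean and SD of compound and empty wells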
Settings: Rieske KO mouse fibroblast survival, CellTiter-Glo 72 h

Row | Structure (SMILES) | z-score
1 | CNC(=O)c1cc(COc2nnc(Nc3ccc(Cl)cc3)c3ccoc23)ccn1 | 0.512
2 | Nc1ccn([C@@H]2O[C@H](CO)[C@@H](O)C2(F)F)c(=O)n1 | 10.5 and 7.93
3 | COc1cc2ncnc(Nc3cccc(Cl)c3)c2cc1OC | 0.126
4 | CC(=O)Oc1cc2c(s1)CCN(C(C(=O)C1CC1)c1ccccc1F)C2 (centres undefined) | -0.245 and 0.545
5 | Nc1cccc(-c2cc3c(Oc4cccc(O)c4)ncnc3[nH]2)c1 | -2.88
6 | O=C(Nc1nc2cccc(-c3ccc(CN4CCS(=O)(=O)CC4)cc3)n2n1)C1CC1 | -1.33
7 | CC(C)(O)CC(=O)NCCn1ccc2ncnc(Nc3ccc(Oc4cccc(C(F)(F)F)c4)c(Cl)c3)c21 | 0.83
8 | CNC(=O)c1cc(Oc2ccc(NC(=O)Nc3ccc(Cl)c(C(F)(F)F)c3)c(F)c2)ccn1 | 1.02
9 | CS(=O)(=O)N1CCc2c(-c3cnc(N)nc3)nc(N3CCOCC3)nc21 | -1.3

Experiment: ovarian cancer cell viability with rucaparib, profiling panel, oncology-focused library, rucaparib conditional (AID 1508598)
Settings: patient-derived ovarian cancer cells, CellTiter-Glo viability, 144 h; at 0.000305 µM; OCI-C5x cells; with rucaparib 10 µM; stronger effect = lower value; 100% = cells with rucaparib alone

Row | Structure (SMILES) | viability
10 | CNC(=O)c1cc(COc2nnc(Nc3ccc(Cl)cc3)c3ccoc23)ccn1 | 113% (inactive)
11 | Nc1ccn([C@@H]2O[C@H](CO)[C@@H](O)C2(F)F)c(=O)n1 | 107% (inactive)
12 | O=C(CCCCCCC(=O)Nc1ccc([C@H]2O[C@@H](CSc3nc(-c4ccccc4)c(-c4ccccc4)o3)C[C@@H](c3ccc(CO)cc3)O2)cc1)NO | 114% (inactive)
13 | CNC(=O)c1cc(Oc2ccc(NC(=O)Nc3ccc(Cl)c(C(F)(F)F)c3)c(F)c2)ccn1 | 108% (inactive)
14 | CS(=O)(=O)N1CCc2c(-c3cnc(N)nc3)nc(N3CCOCC3)nc21 | 100% (inactive)

Same assay, conditions: patient-derived ovarian cancer cells, CellTiter-Glo viability, 144 h; at 0.000305 µM; OCI-C5x cells; without rucaparib; stronger effect = lower value

Row | Structure (SMILES) | viability
15 | CNC(=O)c1cc(COc2nnc(Nc3ccc(Cl)cc3)c3ccoc23)ccn1 | 111% (inactive)
16 | Nc1ccn([C@@H]2O[C@H](CO)[C@@H](O)C2(F)F)c(=O)n1 | 87.2% (active)
17 | O=C(CCCCCCC(=O)Nc1ccc([C@H]2O[C@@H](CSc3nc(-c4ccccc4)c(-c4ccccc4)o3)C[C@@H](c3ccc(CO)cc3)O2)cc1)NO | 141% (inactive)
18 | CNC(=O)c1cc(Oc2ccc(NC(=O)Nc3ccc(Cl)c(C(F)(F)F)c3)c(F)c2)ccn1 | 90.4% (active)
19 | CS(=O)(=O)N1CCc2c(-c3cnc(N)nc3)nc(N3CCOCC3)nc21 | 117% (inactive)

Same assay, conditions: patient-derived ovarian cancer cells, CellTiter-Glo viability, 144 h; at 0.000305 µM; OCI-P5x cells; with rucaparib 20 µM; stronger effect = lower value; 100% = cells with rucaparib alone

Row | Structure (SMILES) | viability
20 | CNC(=O)c1cc(COc2nnc(Nc3ccc(Cl)cc3)c3ccoc23)ccn1 | 105% (inactive)
21 | Nc1ccn([C@@H]2O[C@H](CO)[C@@H](O)C2(F)F)c(=O)n1 | 74.1% (active)
22 | O=C(CCCCCCC(=O)Nc1ccc([C@H]2O[C@@H](CSc3nc(-c4ccccc4)c(-c4ccccc4)o3)C[C@@H](c3ccc(CO)cc3)O2)cc1)NO | 97.6% (active)
23 | CNC(=O)c1cc(Oc2ccc(NC(=O)Nc3ccc(Cl)c(C(F)(F)F)c3)c(F)c2)ccn1 | 101% (inactive)
24 | CS(=O)(=O)N1CCc2c(-c3cnc(N)nc3)nc(N3CCOCC3)nc21 | 117% (inactive)

Same assay, conditions: patient-derived ovarian cancer cells, CellTiter-Glo viability, 144 h; at 0.000305 µM; OCI-P5x cells; without rucaparib; stronger effect = lower value

Row | Structure (SMILES) | viability
25 | CNC(=O)c1cc(COc2nnc(Nc3ccc(Cl)cc3)c3ccoc23)ccn1 | 114% (inactive)
26 | Nc1ccn([C@@H]2O[C@H](CO)[C@@H](O)C2(F)F)c(=O)n1 | 32.9% (active)
27 | O=C(CCCCCCC(=O)Nc1ccc([C@H]2O[C@@H](CSc3nc(-c4ccccc4)c(-c4ccccc4)o3)C[C@@H](c3ccc(CO)cc3)O2)cc1)NO | 111% (inactive)
28 | CNC(=O)c1cc(Oc2ccc(NC(=O)Nc3ccc(Cl)c(C(F)(F)F)c3)c(F)c2)ccn1 | 104% (inactive)
29 | CS(=O)(=O)N1CCc2c(-c3cnc(N)nc3)nc(N3CCOCC3)nc21 | 109% (inactive)

Same assay, conditions: patient-derived ovarian cancer cells, CellTiter-Glo viability, 144 h; at 0.00122 µM; OCI-C5x cells; with rucaparib 10 µM; stronger effect = lower value; 100% = cells with rucaparib alone

Row | Structure (SMILES) | viability
30 | CNC(=O)c1cc(COc2nnc(Nc3ccc(Cl)cc3)c3ccoc23)ccn1 | 109% (inactive)
31 | Nc1ccn([C@@H]2O[C@H](CO)[C@@H](O)C2(F)F)c(=O)n1 | 90.4% (active)
32 | O=C(CCCCCCC(=O)Nc1ccc([C@H]2O[C@@H](CSc3nc(-c4ccccc4)c(-c4ccccc4)o3)C[C@@H](c3ccc(CO)cc3)O2)cc1)NO | 112% (inactive)
33 | CNC(=O)c1cc(Oc2ccc(NC(=O)Nc3ccc(Cl)c(C(F)(F)F)c3)c(F)c2)ccn1 | 108% (inactive)
34 | CS(=O)(=O)N1CCc2c(-c3cnc(N)nc3)nc(N3CCOCC3)nc21 | 103% (inactive)

Same assay, conditions: patient-derived ovarian cancer cells, CellTiter-Glo viability, 144 h; at 0.00122 µM; OCI-C5x cells; without rucaparib; stronger effect = lower value

Row | Structure (SMILES) | viability
35 | CNC(=O)c1cc(COc2nnc(Nc3ccc(Cl)cc3)c3ccoc23)ccn1 | 117% (inactive)
36 | Nc1ccn([C@@H]2O[C@H](CO)[C@@H](O)C2(F)F)c(=O)n1 | 93.9% (active)
37 | O=C(CCCCCCC(=O)Nc1ccc([C@H]2O[C@@H](CSc3nc(-c4ccccc4)c(-c4ccccc4)o3)C[C@@H](c3ccc(CO)cc3)O2)cc1)NO | 131% (inactive)
38 | CNC(=O)c1cc(Oc2ccc(NC(=O)Nc3ccc(Cl)c(C(F)(F)F)c3)c(F)c2)ccn1 | 90.8% (active)
39 | CS(=O)(=O)N1CCc2c(-c3cnc(N)nc3)nc(N3CCOCC3)nc21 | 117% (inactive)
